A number with no mark means an inactive call. The source made the active and inactive calls. No rule for the calls is given here. Bounds are passed on as bounds.
Potency is read from the fitted curve at half-maximal effect.

The test system of this assay is HIV-1 nucleocapsid protein NCp7 (binding to TG oligonucleotide). Kind of assay: HIV Nucleocapsid (AID 346).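 Also: potency is for inhibitors that block NC binding and lower polarization.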 The note with it: HIV-1 NC / fluorescein-TGTGTGTG probe, fluorescence polarization. As for the experimental part:
NCGC Assay Overview: HIV-1 nucleocapsid protein (HIV-1 NC) is a small (6.5 kDa) basic zinc-finger protein which participates in packaging of viral genomic RNA. The spacing and metal-chelating residues (3 Cys, 1 His) of the Cys-X2-Cys-X4-His-X4-Cys Zn fingers are conserved among all known retroviruses (J. Med. Chem. 1998, 41, 1371-1381). HIV-1 NC was assayed for its binding to the consensus sequence single-stranded 5'-TGTGTGTG. […] High salt was included to increase the stringency of binding and inhibitor screen. Reducing agents and zinc were present to stabilize the nucleocapsid zinc-finger protein.
NCGC Assay Protocol Summary: Buffer. Hepes pH 7.5, 250mM NaCl, 1uM ZnCl2. 0.004% polyethylene glycol 20000. TCEP (100 uM) and 2-Mercaptoethanol (5 mM), added fresh the day of the experiment. Reagents/Controls. 10 nM TG4xF only in columns 3 and 4 as negative control. 10 nM TG4xF/100 nM HIV-1 NC in columns 1, 2, 5-48. Titration of control compound NSC-13778 (from 20 mM, then 1:2) pin-transferred to column 2. Assay Steps. Two uL of reagents were dispensed to 1536-well Kalypsys black plates. The plates were centrifuged for 1 min at 1000 rpm. Compounds and controls (20 nL) were transferred via Kalypsys PinTool. The plates were incubated for 1 hr at room temperature, and then read on ViewLux (Perkin-Elmer). High-throughput CCD imager using fluorescein polarization filter set and 45 seconds exposure time.
In the case of `Cc1cccc(CNc2cc(-c3ccoc3)ncn2)c1`, the Potency is above 20 µM.
In the case of `Cc1cnc(CNc2cc(-c3cccc(NS(C)(=O)=O)c3)ncn2)cn1` it was above 20 µM; in that of `CN(C)c1ccc(-c2cncnc2NCCN2CCOCC2)cc1`, above 20 µM.
The result for `COc1ccccc1-c1cncnc1NCc1cccs1` reads above 20 µM.
For the compound `COc1ccc(CNc2cc(-c3ccccc3OC)ncn2)c(OC)c1`, the Potency was above 20 µM.
For the compound `COc1cccc(Cn2c(=O)c(-c3ccc(Cl)cc3)nc3cnc(N(C)C)nc32)c1`, the Potency was above 20 µM.
In the case of `CN(C)c1ncc2ncc(=O)n(C)c2n1` it was above 20 µM.
Consider `COc1ccc(Oc2ncc3nc(CCc4ccccc4)c(=O)n(C4CC4)c3n2)cc1`, for which the Potency is above 20 µM.
In the case of `COc1ncc2nc(-c3ccccc3)c(=O)n(Cc3cccs3)c2n1` it was above 20 µM.
The result for `CN(C)c1ccc(-c2nc(N(C)C)c3ccccc3n2)cc1` reads above 20 µM; that for `Cc1cnc(CNc2ccnc(-c3ccccc3CN(C)C)n2)cn1`, above 20 µM; that for `COc1cccc(-c2nc(NC3CCNCC3)c3ccccc3n2)c1`, above 20 µM.
For the compound `N#Cc1cccc(-c2nccc(NCc3cccnc3)n2)c1`, the Potency was above 20 µM.
The result for `COc1cccc(Cn2c(=O)c(-c3ccc(F)cc3)nc3cncnc32)c1` reads above 20 µM; that for `CCNc1ncc2ncc(=O)n(C[C@H]3CCCO3)c2n1`, above 20 µM; that for `Cc1cccc(CNc2nc(-c3c(C)noc3C)nc3ccccc23)c1`, above 20 µM.
In the case of `COc1ccccc1-c1nccc(-n2ccnc2)n1` it was above 20 µM.
The result for `CN(C)c1ncc2nc(-c3cc(F)cc(F)c3)c(=O)n(-c3ccccc3)c2n1` reads above 4 µM; that for `Cc1nc2cnc(Nc3ccccc3)nc2n(C)c1=O`, above 4 µM.
As to `COCCn1c(=O)c(-c2ccc(F)c(F)c2)nc2cncnc21`, the Potency is above 20 µM.
For the compound `O=C(c1csnn1)N1CCC[C@@]2(CCN(c3ncccn3)C2)C1`, the Potency was above 20 µM.
With `O=C(c1ccncc1)N1CCC2(CCN(Cc3cc(C(F)(F)F)cc(C(F)(F)F)c3)CC2)CC1`, the Potency is above 20 µM.
With `CN(C)C(=O)c1ccc(-c2ccc3ncnc(Nc4ccc(F)cc4)c3c2)cc1`, the Potency is above 20 µM.
In the case of `COc1ncc2nc(-c3cc(F)cc(F)c3)c(=O)n(C[C@H]3CCCO3)c2n1` it was above 20 µM; in that of `Cc1cnc(CNc2ncncc2-c2ccoc2)cn1`, above 20 µM; in that of `N#CCCn1c(=O)c(-c2cc(F)cc(F)c2)nc2cnc(OCc3ccccc3)nc21`, above 20 µM.
In the case of `Cc1cccc(CNc2ncncc2-c2cccc(C#N)c2)c1` it was above 20 µM; in that of `O=C(c1ccncc1)N1CCC2(CCCN(C(c3ccccc3)c3ccccc3)C2)CC1`, above 20 µM; in that of `Cn1cc(-c2nc3cncnc3n(-c3ccccc3)c2=O)c2ccccc21`, 4.43 µM (active).
The result for `Cc1nc2cnc(N(C)C)nc2n(CCc2ccccc2)c1=O` reads above 20 µM.
As to `Cn1c(=O)c(-c2ccccc2)nc2cnc(OCc3ccccc3)nc21`, the Potency is above 20 µM.
The result for `O=C(Oc1ccccc1)N1CCC[C@@]2(CCN(c3ccccc3)C2)C1` reads above 20 µM.
In the case of `COCCn1c(=O)c(-c2ccc(Cl)cc2)nc2cnc(N(C)C)nc21` it was above 20 µM; in that of `c1ccc(CNc2ccnc(-c3cccnc3)n2)cc1`, above 20 µM.
The result for `COc1ccc(-n2c(=O)c(-c3ccc(Cl)cc3)nc3cnc(N(C)C)nc32)cc1` reads above 20 µM; that for `O=C(Oc1ccccc1)N1CCC2(CC1)CCN(c1ccncc1)CC2`, above 20 µM.
Consider `Cn1cc(-c2nc3cncnc3n(Cc3ccccc3Cl)c2=O)c2ccccc21`, for which the Potency is above 20 µM.
`O=c1c(CCc2ccccc2)nc2cncnc2n1Cc1ccc(F)cc1`: the Potency is above 20 µM.
The result for `N#Cc1ccc(CN2CCC3(CC2)CCN(C(=O)c2cccc(F)c2)CC3)cc1` reads above 20 µM; that for `COc1cccc(Nc2ncc3nc(C)c(=O)n(C)c3n2)c1`, above 20 µM.
